These results are taken from PubChem BioAssay (NCATS).

Test [1] can be described thus: Cellular Toxicity (caspase-3) N2a (AID 665).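 Note: compound exposure lasted 16 h at 37 °C before readout.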 In short, it runs like this: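 Mouse N2a neuroblastoma cells (1500/well) were treated with compounds for 16 h at 37 °C, then caspase-3/7 activity was read by Caspase-Glo luminescence after 1 h at room temperature. Data were normalized to DMSO and 10 uM staurosporine; AC50 from Hill fits.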
Test [2] can be described thus: Cell Viability - LYMP1-002 - Assay at 24 hr (AID 993). Note: % is set by controls: 0 for no effect and ±100 for the full control effect. In short, it runs like this:
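Human lymphoblastoid LYMP1-002 cells, 2500/well in complete medium, were treated with compounds for 24 h at 37 C; intracellular ATP was read by CellTiter-Glo luminescence. AC50 values came from Hill-equation fits of qHTS concentration-response data.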

Test [3] addresses Bile acid receptor (Homo sapiens) (UniProt Q96RI1). As to the kind of experiment: qHTS assay for small molecule antagonists of farnesoid X receptor signaling (AID 588526; calls by dose curve; note: % is set by controls: 0 for no effect and ±100 for the full control effect). In short, it runs like this:
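Concentration-response titrations were fitted to the Hill equation for half-maximal inhibition and maximal response, with data normalised to 50 uM chenodeoxycholic acid and DMSO control wells. Cells: FXR-UAS-bla HEK293T, dialyzed FBS.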

Test [4] deals with Glucocorticoid receptor (Homo sapiens) (UniProt P04150). Briefly: qHTS assay for small molecule agonists of glucocorticoid receptor signaling (AID 588532; active = well fitted curve in the direction sought with a large enough effect in the signal ratio, with a control signal flat; the % refers to the signal ratio;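 note: 100% = dexamethasone at 0.1 µM and 0% = DMSO only wells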). The conditions noted are these: HeLa MMTV-bla, beta-lactamase ratio, agonist, 18 h; stronger effect = higher value; percent of dexamethasone control, DMSO zero. In short, it runs like this:
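Titration series, up to 92 uM, applied to GRE-bla HeLa cells for 18 h at 37 C. Detection by CCF4 FRET substrate after 2 h at RT.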
In general terms: Quantitative high-throughput screening tests each substance at several concentrations.

Test [5] shares this target. Briefly: qHTS assay for small molecule antagonists of glucocorticoid receptor signaling (AID 588533; active = well fitted inhibition curve with a large enough effect in the signal ratio, with a control signal flat, not every such curve was filed as active; the % refers to the signal ratio;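 note: cells stimulated with 2 nM dexamethasone as agonist; % is set by controls: 0 for no effect and ±100 for the full control effect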). In short, it runs like this: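 Antagonist-mode qHTS: compound titrations added to GRE-bla HeLa cells, then dexamethasone 2 nM final; 18 h, 37 C. CCF4 FRET fluorescence normalized to dexamethasone and DMSO; IC50 from Hill fit.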
The nature of test [6]: qHTS assay for small molecule antagonists of peroxisome proliferator-activated receptor delta signaling (AID 588535; active = well fitted inhibition curve with a large enough effect in the signal ratio, with a control signal flat, not every such curve was filed as active; the % refers to the signal ratio;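 for max response: cells co-treated with a PPAR-delta agonist as stimulator during compound exposure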). Particulars: HEK293T PPARd-UAS-bla, beta-lactamase FRET ratio, 18 h; 460 nm channel. In short, it runs like this: (§1)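 GeneBLAzer PPAR-delta-UAS-bla HEK293T cells in medium with 2% charcoal/dextran FBS were preincubated 5 hrs at 37 C, then given compounds, incubated 18 hrs at 37 C, and read by CCF4 beta-lactamase fluorescence; IC50 from Hill fits.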

Test [7] addresses Peroxisome proliferator-activated receptor delta (Homo sapiens) (UniProt Q03181). The test is described as above. In short, it runs like this:
as §1

For test [8], the target named is Peroxisome proliferator-activated receptor gamma (Homo sapiens) (UniProt P37231). As to the kind of experiment: qHTS assay for small molecule antagonists of peroxisome proliferator-activated receptor gamma signaling (AID 588537; active = well fitted inhibition curve with a large enough effect in the signal ratio, with a control signal flat, not every such curve was filed as active; the % refers to the signal ratio;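 note: reporter cells co-stimulated with 50 nM rosiglitazone agonist during compound treatment; % of control where 0% means no effect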). In short, it runs like this: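 PPAR-gamma-UAS-bla HEK293 cells (3000/well, 1% charcoal/dextran-stripped FBS) were preincubated 6-6.5 h at 37 C, given titrated compounds, then stimulated with 50 nM rosiglitazone for 16 h. Beta-lactamase activity was read with CCF4 dye; IC50 came from Hill fits.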
Peroxisome proliferator-activated receptor gamma (Homo sapiens), sequence (P37231 whole entry, looked up): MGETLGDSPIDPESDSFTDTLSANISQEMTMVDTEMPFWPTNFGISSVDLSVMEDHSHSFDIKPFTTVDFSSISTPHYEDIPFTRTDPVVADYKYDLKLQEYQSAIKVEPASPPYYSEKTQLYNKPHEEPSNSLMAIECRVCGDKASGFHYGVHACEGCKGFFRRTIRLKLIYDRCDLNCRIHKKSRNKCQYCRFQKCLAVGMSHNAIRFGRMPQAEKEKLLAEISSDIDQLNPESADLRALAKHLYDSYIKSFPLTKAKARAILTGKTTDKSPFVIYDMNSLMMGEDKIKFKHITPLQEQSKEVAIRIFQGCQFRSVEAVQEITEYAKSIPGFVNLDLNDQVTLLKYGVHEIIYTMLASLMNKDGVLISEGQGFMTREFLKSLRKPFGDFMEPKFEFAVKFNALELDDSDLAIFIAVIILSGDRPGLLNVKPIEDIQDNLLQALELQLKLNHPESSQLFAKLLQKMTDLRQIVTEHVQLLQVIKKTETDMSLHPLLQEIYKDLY

Test [9] concerns the target Vitamin D3 receptor (Homo sapiens) (UniProt P11473). As to the kind of experiment: qHTS assay for small molecule antagonists of vitamin D receptor signaling (AID 588541; calls by dose curve;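 note: receptor activated by calcitriol during compound treatment; % is set by controls: 0 for no effect and ±100 for the full control effect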). In short, it runs like this:
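VDR-UAS-bla HEK293T cells (2000/well, 2% charcoal-stripped FBS) were treated with titrated compounds plus 1-alpha,25-dihydroxyvitamin D3 (50 nM or 3 nM final) for 16 h at 37 C. CCF4 beta-lactamase fluorescence was read; Hill fits gave IC50.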

A short description of test [10]: qHTS assay for small molecule agonists of the antioxidant response element (ARE) signaling pathway (AID 651741; active = well fitted activation curve with a large enough effect in the signal ratio; the % refers to the signal ratio; note: potency is the fitted concentration of half-maximal effect; for activation: % of control where 0% means no effect). In short, it runs like this:
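ARE-bla HepG2 cells (beta-lactamase reporter under ARE control) were plated at 2,000 cells/well, preincubated 5 h at 37 C/5% CO2, then treated with DMSO-dissolved compounds for 16 h at 37 C; LiveBLAzer B/G FRET substrate added, fluorescence read after 2 h at room temperature.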

Test [11] in a line: qHTS assay to identify small molecules that stimulate interleukin-8 (IL-8) secretion (AID 651758; active = well fitted activation curve with a large enough effect in the signal ratio; the % refers to the signal ratio; note: potency is the fitted concentration of half-maximal effect; for activation: 0% is about no effect). In short, it runs like this:
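THP-1, 2000 cells/well; cpd 16 h, 37 C; add cryptate + XL665 anti-IL-8 Abs; RT 1-3 h; TR-FRET read.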

Test [12] has as its target Nuclear receptor ROR-gamma (Homo sapiens) (UniProt P51449). Briefly: qHTS assay for small molecule antagonists of the retinoid-related orphan receptor gamma (ROR-gamma) signaling pathway (AID 651802). Note: % is set by controls: 0 for no effect and ±100 for the full control effect; nearly all actives have a fitted effect of over 60% in size. In short, it runs like this: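 CHO cells carrying TET-inducible ROR-gamma and an ROR response element–luciferase reporter were exposed to compound, then induced with doxycycline. After 16hr at 37C, luminescence was read; lower signal indicates antagonism.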

A short description of test [13]: Cellular Toxicity (caspase-3) Hek293 (AID 664).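 Note: cells exposed to compound for 16 h at 37 °C before readout.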 In short, it runs like this: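 HEK293 cells were exposed to compounds in complete medium for 16 hr at 37 °C, then caspase-3/7 activity was read by Caspase-Glo 3/7 luminescence after 20 min at room temperature. Data normalized to DMSO and 100 uM tamoxifen; AC50 from Hill fits.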
Test [14] is described as follows: Cell Viability - LYMP2-004 (AID 966).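 Note: plate controls were DMSO only for no effect and tetraoctylammonium bromide control for full effect; nearly all actives have a fitted effect of over 65% in size.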 In short, it runs like this:
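Human lymphoblastoid cells (2500/well) in complete medium were treated with compounds for 24 hr at 37 C, then intracellular ATP was measured by CellTiter-Glo luminescence. AC50 values came from Hill-equation fits of concentration-response data.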

A short description of test [15]: qHTS assay for environmental chemicals that activate the Aryl hydrocarbon Receptor (AhR) signaling pathway (AID 651777). Note: % of control where 0% means no effect; nearly all actives have a fitted effect of over 15% in size. Particulars: 1A2-DRE human hepatoma cells, luciferase, 24 h; activation: stronger effect = higher value. In short, it runs like this: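 Human hepatoma 1A2-DRE cells, stably carrying a dioxin response element and CYP1A2 promoter driving luciferase, were exposed to compounds for 24 hr at 37 C and 5% CO2. Luciferase signal was then read after 30 min One-Glo at room temperature.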

Test [16] concerns the target Cytochrome P450 3A4 (Homo sapiens) (UniProt P08684). Briefly: qHTS Assay for Inhibitors and Substrates of Cytochrome P450 3A4 (AID 884). Note: % is set by controls: 0 for no effect and ±100 for the full control effect; nearly all actives have a fitted effect of over 50% in size. In short, it runs like this:
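20 nM human CYP3A4 with 25 uM Luciferin-PPXE (at KM) in 200 mM KPO4, preincubated 10 min with compound; NADPH regeneration started a 60 min RT reaction. Luciferin detected by luminescence, normalized to 57 uM ketoconazole as full inhibition.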

The target of test [17] is Ubiquitin carboxyl-terminal hydrolase 1 (Homo sapiens) (UniProt O94782). As to the kind of experiment: Inhibitors of USP1/UAF1: Pilot qHTS (AID 504865).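 Note: rhodamine fluorescence freed from ubiquitin-rhodamine substrate followed over time; top concentration of the series differs between compounds; % is set by controls: 0 for no effect and ±100 for the full control effect; nearly all actives have a fitted effect of over 35% in size.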 In short, it runs like this: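 In 50mM HEPES pH 7.8 containing 0.5mM EDTA, 1mM TCEP, 0.1 mg/ml BSA and 0.01% Tween-20, 1nM USP1/UAF1 is exposed to compound for 15 min, then Ub-Rho (150nM final) is added and fluorescence is read over time.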
Ubiquitin carboxyl-terminal hydrolase 1 (Homo sapiens), sequence (O94782 whole entry, looked up): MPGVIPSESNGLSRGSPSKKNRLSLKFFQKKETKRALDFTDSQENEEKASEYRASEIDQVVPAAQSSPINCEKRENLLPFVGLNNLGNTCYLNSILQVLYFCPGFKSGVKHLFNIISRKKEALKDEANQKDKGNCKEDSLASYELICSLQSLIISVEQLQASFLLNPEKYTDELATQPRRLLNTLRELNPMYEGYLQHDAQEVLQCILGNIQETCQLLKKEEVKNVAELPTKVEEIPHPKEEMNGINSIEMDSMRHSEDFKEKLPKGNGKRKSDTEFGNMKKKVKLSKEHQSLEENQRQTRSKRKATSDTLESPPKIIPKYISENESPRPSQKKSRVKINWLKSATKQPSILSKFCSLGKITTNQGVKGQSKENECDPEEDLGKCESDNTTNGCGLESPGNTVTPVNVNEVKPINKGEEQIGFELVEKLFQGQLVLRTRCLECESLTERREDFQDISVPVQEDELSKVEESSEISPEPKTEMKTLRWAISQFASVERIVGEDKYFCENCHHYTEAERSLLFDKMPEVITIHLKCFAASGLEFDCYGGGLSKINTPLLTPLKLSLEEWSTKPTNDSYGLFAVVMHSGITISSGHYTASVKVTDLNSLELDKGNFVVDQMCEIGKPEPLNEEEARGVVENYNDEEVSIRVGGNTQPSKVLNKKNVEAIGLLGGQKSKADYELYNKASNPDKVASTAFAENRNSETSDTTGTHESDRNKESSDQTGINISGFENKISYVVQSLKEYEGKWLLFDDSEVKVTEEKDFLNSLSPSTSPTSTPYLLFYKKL

Test [18] deals with Glucocorticoid receptor (Homo sapiens) (UniProt P04150). As to the kind of experiment: GR-GFP Redistribution (AID 450;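 active = compounds whose dose series gives a full or clear partial fitted curve of increased nuclear translocation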; note: potency is the fitted concentration of half-maximal effect). The conditions noted are these: U2OS GR-GFP nuclear translocation, laser cytometry, 2 h.
Glucocorticoid receptor (Homo sapiens), sequence (P04150 whole entry, looked up, the tested form may be a part): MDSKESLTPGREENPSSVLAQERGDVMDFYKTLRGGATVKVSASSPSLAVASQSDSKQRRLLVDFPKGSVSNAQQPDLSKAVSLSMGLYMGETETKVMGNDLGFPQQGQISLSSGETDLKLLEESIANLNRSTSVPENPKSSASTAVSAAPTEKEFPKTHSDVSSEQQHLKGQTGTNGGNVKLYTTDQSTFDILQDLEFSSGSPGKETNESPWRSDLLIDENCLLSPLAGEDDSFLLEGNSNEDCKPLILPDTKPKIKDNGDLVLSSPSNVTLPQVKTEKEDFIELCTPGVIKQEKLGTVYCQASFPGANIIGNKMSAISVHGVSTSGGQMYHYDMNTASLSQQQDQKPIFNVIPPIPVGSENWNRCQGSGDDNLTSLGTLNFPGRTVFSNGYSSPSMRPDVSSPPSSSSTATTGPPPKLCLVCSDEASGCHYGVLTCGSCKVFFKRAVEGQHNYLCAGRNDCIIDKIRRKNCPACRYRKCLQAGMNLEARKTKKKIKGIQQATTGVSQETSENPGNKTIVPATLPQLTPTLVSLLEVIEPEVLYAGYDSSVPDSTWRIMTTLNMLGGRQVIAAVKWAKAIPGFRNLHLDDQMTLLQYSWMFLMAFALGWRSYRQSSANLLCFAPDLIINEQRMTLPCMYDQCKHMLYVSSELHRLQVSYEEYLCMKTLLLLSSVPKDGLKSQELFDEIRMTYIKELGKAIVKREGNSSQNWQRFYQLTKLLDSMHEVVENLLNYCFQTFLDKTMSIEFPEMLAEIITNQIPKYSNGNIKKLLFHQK
Test [19] shares this target. As to the kind of experiment: GR-EFC Redistribution (AID 451; calls by dose curve; note: potency is the fitted concentration of half-maximal effect). The conditions noted are these: CHO-K1 GR-EFC translocation, beta-gal luminescence, 2 h. In short, it runs like this: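 CHO-K1 cells stably expressing nuclear-localized β-gal enzyme acceptor and GR fused C-terminally to the enzyme donor fragment; ligand-driven nuclear translocation restores β-gal by complementation. Compounds titrated up to 46 uM final, 2 h at 37 °C; luminescence read.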

Test [20] in a line: NFAT Signaling Pathway (AID 444; active = well fitted curve in either direction with a large enough effect, not every such curve was filed as active). The conditions noted are these: Jurkat NFAT-bla M1, carbachol, beta-lactamase ratio, 5 h; at 7.69 µM (top of the series) unless noted. In short, it runs like this:
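Jurkat cells carrying an NFAT-driven β-lactamase reporter and co-transfected muscarinic M1 receptor were treated with compound plus carbachol (1 uM final, an EC50 level) for 5 h at 37 °C. CCF4 loading followed for 1 h at RT; 460/530 nm ratio gave %activity.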

“And” between values parts separate entries of the source, which are not always exact repeats. Equal entries are not always repeated. Results filed as inconclusive are left out. The source made the active and inactive calls. Unless noted, calls come from the whole dose curve; as a rule, active = well fitted curve in the direction sought with a large enough effect; inconclusive = small, poorly fitted or top-dose-only effect, or another doubt; inactive = no such curve, though single readings can be large; an effect the other way counts as inactive or inconclusive.

Bile acid receptor (Homo sapiens), sequence (Q96RI1 whole entry, looked up): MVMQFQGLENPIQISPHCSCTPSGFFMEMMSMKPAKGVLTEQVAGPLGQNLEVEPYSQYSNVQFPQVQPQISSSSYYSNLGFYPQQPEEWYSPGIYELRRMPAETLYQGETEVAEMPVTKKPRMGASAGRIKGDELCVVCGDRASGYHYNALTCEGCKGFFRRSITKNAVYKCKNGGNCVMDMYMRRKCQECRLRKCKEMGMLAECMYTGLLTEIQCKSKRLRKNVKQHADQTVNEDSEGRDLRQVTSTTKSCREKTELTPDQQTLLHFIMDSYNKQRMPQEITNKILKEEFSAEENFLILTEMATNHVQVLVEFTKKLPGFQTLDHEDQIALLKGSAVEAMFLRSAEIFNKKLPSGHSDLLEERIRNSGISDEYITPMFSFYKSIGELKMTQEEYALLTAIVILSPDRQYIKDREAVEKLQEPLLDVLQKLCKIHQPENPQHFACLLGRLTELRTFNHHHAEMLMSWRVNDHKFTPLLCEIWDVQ
Peroxisome proliferator-activated receptor delta (Homo sapiens), sequence (Q03181 whole entry, looked up): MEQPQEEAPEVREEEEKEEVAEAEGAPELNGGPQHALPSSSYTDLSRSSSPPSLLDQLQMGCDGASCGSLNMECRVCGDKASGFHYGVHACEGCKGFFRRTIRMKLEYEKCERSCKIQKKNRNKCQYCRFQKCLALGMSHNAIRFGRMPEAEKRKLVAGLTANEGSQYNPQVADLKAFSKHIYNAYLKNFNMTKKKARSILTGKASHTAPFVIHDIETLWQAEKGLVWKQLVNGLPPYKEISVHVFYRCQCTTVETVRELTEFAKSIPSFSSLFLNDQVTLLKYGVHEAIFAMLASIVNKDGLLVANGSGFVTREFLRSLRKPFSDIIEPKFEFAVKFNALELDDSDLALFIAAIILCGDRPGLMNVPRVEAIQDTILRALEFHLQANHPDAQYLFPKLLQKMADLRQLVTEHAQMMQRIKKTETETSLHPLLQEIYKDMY
Cytochrome P450 3A4 (Homo sapiens), sequence (P08684 whole entry, looked up): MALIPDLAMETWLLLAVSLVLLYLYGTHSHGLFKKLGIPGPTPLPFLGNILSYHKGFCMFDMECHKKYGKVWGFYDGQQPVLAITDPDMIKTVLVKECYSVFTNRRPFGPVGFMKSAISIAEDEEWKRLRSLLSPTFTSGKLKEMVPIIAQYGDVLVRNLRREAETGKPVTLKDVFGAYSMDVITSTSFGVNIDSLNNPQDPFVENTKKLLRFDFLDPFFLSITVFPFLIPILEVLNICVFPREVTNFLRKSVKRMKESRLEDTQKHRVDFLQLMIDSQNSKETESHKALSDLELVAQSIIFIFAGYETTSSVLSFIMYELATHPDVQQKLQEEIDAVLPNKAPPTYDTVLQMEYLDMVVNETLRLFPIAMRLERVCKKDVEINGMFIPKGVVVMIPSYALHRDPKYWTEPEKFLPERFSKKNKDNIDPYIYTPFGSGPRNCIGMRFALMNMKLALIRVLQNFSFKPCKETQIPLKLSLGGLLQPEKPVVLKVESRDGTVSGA
Vitamin D3 receptor (Homo sapiens), sequence (P11473 whole entry, looked up): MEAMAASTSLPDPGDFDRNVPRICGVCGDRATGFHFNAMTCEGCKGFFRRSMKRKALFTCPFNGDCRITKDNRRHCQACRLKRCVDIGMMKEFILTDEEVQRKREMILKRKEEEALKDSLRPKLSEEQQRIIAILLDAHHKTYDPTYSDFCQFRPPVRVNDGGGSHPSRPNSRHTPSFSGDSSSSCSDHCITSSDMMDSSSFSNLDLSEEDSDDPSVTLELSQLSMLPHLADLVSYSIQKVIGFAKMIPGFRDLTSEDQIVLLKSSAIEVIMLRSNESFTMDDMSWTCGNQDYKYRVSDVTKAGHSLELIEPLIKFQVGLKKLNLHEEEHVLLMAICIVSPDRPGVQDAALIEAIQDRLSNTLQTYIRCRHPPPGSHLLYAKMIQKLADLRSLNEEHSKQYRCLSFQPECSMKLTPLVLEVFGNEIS
Nuclear receptor ROR-gamma (Homo sapiens), sequence (P51449 whole entry, looked up): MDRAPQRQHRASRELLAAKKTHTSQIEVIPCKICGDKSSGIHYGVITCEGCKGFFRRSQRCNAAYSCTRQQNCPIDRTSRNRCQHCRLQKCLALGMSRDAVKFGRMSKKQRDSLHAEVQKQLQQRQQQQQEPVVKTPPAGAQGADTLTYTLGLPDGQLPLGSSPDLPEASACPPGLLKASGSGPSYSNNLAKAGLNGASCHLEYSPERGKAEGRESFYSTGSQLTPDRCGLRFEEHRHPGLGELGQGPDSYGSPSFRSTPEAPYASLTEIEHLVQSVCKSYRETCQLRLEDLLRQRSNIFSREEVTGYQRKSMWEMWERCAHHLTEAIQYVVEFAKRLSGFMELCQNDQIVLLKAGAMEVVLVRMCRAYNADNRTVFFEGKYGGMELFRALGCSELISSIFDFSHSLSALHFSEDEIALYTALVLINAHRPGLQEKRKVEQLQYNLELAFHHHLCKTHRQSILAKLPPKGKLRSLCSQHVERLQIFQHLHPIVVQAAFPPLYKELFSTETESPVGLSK

In the case of `O=[N+]([O-])c1cccc(Cl)c1Cl`, the molecule was called inactive in [1], in test [3], in test [8] and in test [9]. Besides, the Potency entry in test [2], in test [5], in test [7], in [10], in test [11] and in test [12] was “inactive” each time. Further, in test [4], the activation is 3.57% (inactive) and 3.5% (inactive). Moreover, the max response in [6] is -5.68% and -3.79%.
On to `C=Cc1ccccc1Cl`, for which the molecule was classed as inactive in [1], in [3] and in test [9]. Further, the activation in [4] was -0.22% (inactive). Further, the Potency result in test [5], in test [7], in [10], in test [11] and in [12] was “inactive” in each case. Moreover, in test [6], the max response is -3.33%.
`Cc1ccc(N)c([N+](=O)[O-])c1`: the call in test [13], in test [8] and in test [9] was inactive. Also, the Potency result in test [14], in test [2], in test [5] and in test [7] was “inactive” throughout. The activation in test [4] is 2.77% (inactive) and 13.2% (inactive); in [15] it was 2.83% (inactive) and 1.74% (inactive). In addition, the max response in test [6] is -16.3% and -11.9%.
`c1ccc2c(c1)[nH]c1ccccc12`: the Potency result in test [16], in test [5], in test [7] and in test [10] was “inactive” each time. In addition, the activation in test [4] was -0.462% (inactive) and 14.4% (inactive); in [15] it was 0.0505% (inactive) and 2.39% (inactive). Also, the max response in [6] was -0.442% and 48.8%. Also, the call in test [8] was inactive.
Turning to `S=C1NC=NC2N=CNC12` (centres undefined), the Potency entry in test [16], in [17] and in test [12] was “inactive” in each case. For the same molecule, the Potency in [10] was 23.7 µM (active); in [11] it was 42.2 µM (active). Also, the activation in test [15] was -2.14% (inactive).
Turning to `COc1ccc2[nH]cc(CCNc3ncnc4ccc(-c5cccc(C#N)c5)cc34)c2c1`, the Potency in test [18] and in test [19] was > 46 µM (inactive) throughout. Besides, the Potency result in [17] is “inactive”.
`CCC(O)OC(O)CC` (centres undefined): the Potency result in test [14], in test [5] and in test [11] was “inactive” throughout. In addition, the activation in test [4] is 1.96% (inactive) and -2.19% (inactive) and -0.591% (inactive); in [15], 0.464% (inactive) [middle of 4 runs]. Besides, the molecule was classed as inactive in test [8] and in [9].
With `CCCCCCCCCCCCCCC1CO1` (centres undefined), the call in test [13], in [8] and in test [9] was inactive. Moreover, the Potency result in test [14], in test [5], in test [7], in test [10] and in test [12] was “inactive” each time. Besides, the activation in [4] is 1.74% (inactive) and -2.57% (inactive). Further, in [6], the max response was determined as 14.3%.
On to `Clc1cc(Cl)c(Cl)cc1Cl`, for which the Potency result in test [14], in test [2], in test [5], in [7], in test [10] and in test [12] was “inactive” throughout. The activation is 3.81% (inactive) and -2.02% (inactive) in test [4]; -0.0961% (inactive) and 4.29% (inactive) in test [15]. Also, the max response in test [6] was 10.3% and -6.5%. Also, the molecule was classed as inactive in [8].
On to `Nc1ccc(Cl)cc1Cl`, for which the Potency entry in test [2], in [5], in [7] and in test [12] was “inactive” in each case. The outcome in [3] and in test [8] was inactive. The activation in test [4] is -1.05% (inactive) and -10.1% (inactive). Further, the max response in test [6] was 65.7% and 18%.
Consider `CN(C)C=O`, for which the Potency entry in test [16], in [2], in test [10], in [11] and in test [12] was “inactive” each time. The outcome in test [3] and in [8] was inactive. The activation in test [15] is 0.683% (inactive) and 0.177% (inactive) and 0.0089% (inactive).
For `Cc1noc(C)c1-c1nc(N2CCN(C)CC2)c2ccccc2n1`, the activity change, negative = inhibition in test [20] is -5.52% (inactive). For the same molecule, the Potency in test [18] and in [19] was > 46 µM (inactive) each time.
For `C=CCOC(=O)c1ccccc1C(=O)OCC=C`, the result in [1], in [3] and in test [8] was inactive. Also, the Potency entry in test [2] and in test [12] was “inactive” throughout.
As to `Cn1cc(-c2nc3cnc(N4CCNCC4)nc3n(CCc3ccccc3)c2=O)c2ccccc21`, the activity change, negative = inhibition in test [20] is 91.4% [activator] (active). Moreover, in [18], the Potency is > 9.22 µM (inactive).
On to `COc1ccc2nc(N)sc2c1`, for which the molecule was called inactive in [1] and in test [9]. The Potency entry in test [2], in test [5] and in test [12] was “inactive” throughout. Further, the activation in [4] is -7.22% (inactive) and -9.63% (inactive). Moreover, the Potency in test [10] was 54.5 µM (active).
